The results in this text go back to a collection of fitness landscapes (doi:10.1038/s41467-024-54723-y).

Over roughly 18,000 sequences, “TetR repression strength (sort-seq, GFP reporter)” has its median near 0.23; the highest 2% begin near 0.68. The list comes from a sample in which the highest values are over-represented; it also holds similar and randomly drawn sequences.

In the assay the target is TetR (class B, Tn10) (UniProt P04483). Kind of assay: TetR repression strength (sort-seq, GFP reporter) (relative to tetO2 = 1); higher = stronger repression. The conditions noted are these: E. coli. The method, boiled down: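 Escherichia coli SIG10-MAX cells carried a low-copy plasmid library in which eight operator positions were randomized between a constitutive promoter and sfGFP, and TetR was expressed constitutively. After 5 h of growth at 37 °C in LB with 50 µg/mL chloramphenicol, 10^6 cells were FACS-sorted into 13 fluorescence bins, and each bin was Illumina-sequenced. Repression strength was the top bin index plus one minus the read-weighted mean bin, divided by the value for the unaltered operator. Across three independent transformations, only library members with ≥30 reads in every replicate and a CV ≤0.5 were averaged.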
Chain of TetR (class B, Tn10) (P04483 whole entry): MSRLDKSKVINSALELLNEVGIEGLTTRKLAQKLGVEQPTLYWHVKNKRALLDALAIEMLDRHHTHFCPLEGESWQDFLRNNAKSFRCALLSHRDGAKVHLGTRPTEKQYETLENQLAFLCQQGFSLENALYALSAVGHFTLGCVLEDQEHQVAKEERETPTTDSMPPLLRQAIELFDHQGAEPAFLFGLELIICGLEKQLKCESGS
As to TCCCTTTAAGTGCACGAGA, the TetR repression strength is 0.207.

For the sequence TCCCGGAAAGTCTCGGAGA, the TetR repression strength worked out at 0.107.

With TCCCGTCTAGTGTTAGAGA, the TetR repression strength is 0.851.

Take TCCCTGTGAGTGACGGAGA: the TetR repression strength turned out to be 0.115.

TCCCTGGCAGTTAGGGAGA returned a TetR repression strength of 0.365.

As to TCCCTGCTAGTGGTGGAGA, the TetR repression strength came to 0.404.

The sequence TCCCTGGAAGTGCAAGAGA registered a TetR repression strength of 0.431.

Take TCCCGTATAGTCTGTGAGA: the TetR repression strength amounted to 0.0605.

TCCCGGCTAGTCGTTGAGA registered a TetR repression strength of 0.89.

Regarding TCCCTGCGAGTAGTCGAGA, the TetR repression strength stood at 0.542.

Turning to TCCCGAGAAGTGAAAGAGA, the TetR repression strength was 0.0859.

TCCCATCTAGTGGGGGAGA returned a TetR repression strength of 0.318.

Sequence TCCCTTCAAGTGTAAGAGA displayed a TetR repression strength of 0.158.

The sequence TCCCTATGAGTTCCAGAGA came in with a TetR repression strength of 1.01.

Turning to TCCCGATCAGTTATAGAGA, the TetR repression strength was 0.579.

As to TCCCTGTTAGTTAGAGAGA, the TetR repression strength was determined as 0.452.

TCCCAGCTAGTGACCGAGA: the TetR repression strength was 0.694.

In the case of TCCCGTCAAGTAATAGAGA, the TetR repression strength was determined as 0.331.

TCCCTTGCAGTTACCGAGA had a TetR repression strength of 0.874.

In turn, TCCCTGGTAGTACGAGAGA yielded a TetR repression strength of 0.219.

Take TCCCGCTGAGTCCGGGAGA: the TetR repression strength was determined as 0.401.

Take TCCCAATCAGTGGCAGAGA: the TetR repression strength came to 0.433.

Sequence TCCCCTTCAGTGAAGGAGA returned a TetR repression strength of 0.702.

TCCCGTCGAGTGTCAGAGA returned a TetR repression strength of 0.263.

In the case of TCCCGGCTAGTTAGCGAGA, the TetR repression strength is 0.485.

TCCCATTGAGTGCTTGAGA yielded a TetR repression strength of 0.36.

TCCCAACTAGTAAATGAGA registered a TetR repression strength of 0.567.

As for TCCCTTCGAGTCCGAGAGA, the TetR repression strength was 0.228.

As to TCCCGGCGAGTGGTAGAGA, the TetR repression strength was found to be 0.306.

For the sequence TCCCGTTCAGTGCGAGAGA, the TetR repression strength came out at 0.0532.

The sequence TCCCTAACAGTCCACGAGA showed a TetR repression strength of 0.205.

The sequence TCCCCATCAGTTCCGGAGA came in with a TetR repression strength of 0.207.

TCCCGCGAAGTCAGAGAGA: the TetR repression strength was 0.382.

The sequence TCCCGACAAGTGATAGAGA showed a TetR repression strength of 0.642.

Sequence TCCCAATAAGTGTAAGAGA came in with a TetR repression strength of 0.21.

With TCCCTGCAAGTACCTGAGA, the TetR repression strength was 0.308.

Sequence TCCCATCGAGTCGGTGAGA displayed a TetR repression strength of 0.179.

The sequence TCCCGCGAAGTGTTTGAGA showed a TetR repression strength of 0.197.

Take TCCCTATCAGTGTTTGAGA: the TetR repression strength is 0.767.

Sequence TCCCTCCCAGTGATAGAGA came in with a TetR repression strength of 0.561.

In the case of TCCCAGATAGTCGAAGAGA, the TetR repression strength is 0.115.

In turn, TCCCTTAGAGTCTATGAGA showed a TetR repression strength of 0.159.

For the sequence TCCCCTCAAGTTAGGGAGA, the TetR repression strength was found to be 0.304.

Take TCCCTATCAGTGAAAGAGA: the TetR repression strength came out at 0.784.

TCCCATCGAGTACTGGAGA came in with a TetR repression strength of 1.02.

Sequence TCCCTGTCAGTGTGAGAGA showed a TetR repression strength of 0.0482.

The sequence TCCCGTTGAGTAGGGGAGA registered a TetR repression strength of 0.0793.

On to TCCCAGCTAGTGAGAGAGA, for which the TetR repression strength stood at 0.36.

Turning to TCCCAATCAGTGATAGAGA, the TetR repression strength amounted to 0.785.

Consider TCCCCCTGAGTAGTAGAGA, for which the TetR repression strength is 0.207.

Turning to TCCCTTAAAGTATTAGAGA, the TetR repression strength was found to be 0.252.

Turning to TCCCTAAGAGTGATGGAGA, the TetR repression strength amounted to 0.243.

TCCCTAACAGTGATTGAGA returned a TetR repression strength of 0.745.

TCCCGAGGAGTTAAGGAGA: the TetR repression strength came out at 0.295.
